An excerpt weighted towards active compounds, which were near 19% of everything screened.
HT1080 IDH1KD tx – toxicity to HT-1080 IDH1 knockdown cells (counter line); HT-1080 IDH1 knockdown viability, ATP luminescence, 48 h; Potency, µM (doses to about 46.1 µM), without a hit: top-dose activity, negative = toxicity, hits mostly cytotoxic; hit rate 2% among 360,000; AID 686971;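 further: potency means the concentration at half of the fitted maximal effect; 0% = DMSO wells and -100% = cell-free medium wells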
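Knockdown cells (IDH1KD HT-1080) received compounds 2 h after plating at 750 cells/well and were kept 48 h at 37 °C in 5% FBS RPMI. A CellTiter-Glo luminescence read gave % activity for curve fitting.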
DT40 TDP1 no CPT – qHTS for Inhibitors of human tyrosyl-DNA phosphodiesterase 1 (TDP1): qHTS in cells in absence of CPT; DT40 Tdp1-/- hTDP1 cells, no CPT, ATP luminescence, 48 h; hit rate 15% among 420,000; AID 686978, 2013; Potency, µM (series often up to 46.2 µM), inactives show at the highest dose activity change, negative = growth inhibition, actives largely listed as inhibitors; further: potency means the concentration at half of the fitted maximal effect; nearly all actives have a fitted effect of over 55% in size
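Compound effects on proliferation are scored in DT40 Tdp1-/-;hTDP1 cells in the absence of CPT. ATP levels (CellTiter-Glo luminescence) are recorded after a ≥48 hr, 37 °C incubation.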
IL1B secr inh – inflammasome signaling inhibition, IL-1 beta readout. THP-1 LPS/ATP IL-1B secretion, AlphaLISA, 16 h; stronger effect = lower value. activity change, % at 57.5 µM. hit rate 4.7% among 360,000; in the data active means activity change below about -50%; inconclusive means mostly about -30% to -49%
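Secreted IL-1B measured by AlphaLISA bead assay after 16 h compound exposure of THP-1 cells; compounds (final up to 57.5 uM) added 1 h before LPS (250 ng/mL) and ATP (1.25 mM) stimulation; lower signal means less secretion.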
DT40 TDP1 CPT – DT40-hTDP1 cell growth loss with CPT; chicken DT40 Tdp1-/-;hTDP1 cells + 20 nM CPT, ATP luminescence, 48 h; Potency, µM (series often up to 46.2 µM), inactives show at the highest dose activity change, negative = growth inhibition, actives largely listed as inhibitors; hit rate 12% among 420,000; further: potency means the concentration at half of the fitted maximal effect; nearly all actives have a fitted effect of over 55% in size
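Chicken DT40 Tdp1-/- cells complemented with human TDP1, 400 cells/well, exposed to compounds plus 20 nM camptothecin for at least 48 h at 37 C; viability read as ATP content by CellTiter-Glo luminescence.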
HT1080-NT tox – kills 2HG-producing HT-1080-NT fibrosarcoma cells. HT-1080-NT fibrosarcoma viability, CellTiter-Glo ATP luminescence, 48 h. Potency, µM (top dose mostly 46.1 µM), inactives show at the highest dose activity, negative = less viability, usual class: cytotoxic. hit rate 1.6% among 360,000. AID 686970;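 further: NT is the 2HG producing partner of a matched IDH1 knockdown line; potency means the concentration at half of the fitted maximal effect; 0% = DMSO-treated cells and -100% = media-only wells without cells; nearly all actives have a fitted effect of over 55% in size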
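HT-1080-NT fibrosarcoma cells (2HG-overproducing), 750 cells/well in RPMI with 5% FBS, dosed after 2 h and incubated 48 h at 37C. CellTiter-Glo luminescence normalized to DMSO and no-cell wells; concentration-response curves fitted and classed.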
Starred values were filed as active, the others as inactive; ? = inconclusive; / = not tested or not shown; [ ] = dose if it differs, or a comment. Unless noted, the call rests on the fitted dose curve; in most records, active means well fitted curve in the direction sought with a large enough effect; inconclusive means small, poorly fitted or top-dose-only effect, or another doubt; inactive means no such curve, though single readings can be large; an effect the other way counts as inactive or inconclusive. Unless noted, on the % scale 0 is the no-effect control and ±100 the full control effect.

SMILES | HT1080 IDH1KD tx | DT40 TDP1 no CPT | IL1B secr inh | DT40 TDP1 CPT | HT1080-NT tox
CS(=O)(=O)c1ccc(C(=O)OCC(=O)N2CC(=O)Nc3ccccc32)cc1[N+](=O)[O-] | / | 0.71µM* | / | 1.1µM* | /
OC(COc1ccc(Cl)cc1)CN1CCN(c2ccccn2)CC1 (centres undefined) | 2% | ? | -8 | -16% | 6%
COc1ccc(-c2noc(CCC(=O)N(C)c3cccc(C)c3)n2)cc1 | -9% | ? | -18 | ? | -10%
COc1ccc(-c2nnc(SCC(=O)c3cc(C)n(Cc4cccs4)c3C)o2)cc1 | -3% | -19% | -3 | -10% | -3%
COc1cc(C2CC(=O)Oc3cc4c(cc32)OCO4)cc(OC)c1OC (centres undefined) | -1% | -7% | 15 | -22% | -3%
COc1cc(C(O)CO)ccc1OS(=O)(=O)O (centres undefined) | 16% | -13% | 19 | 1% | 2%
CCN(CC)C(=O)C1=C(C)N(CCC2=CCCCC2)C(=O)C(CC(=O)NCCc2ccccn2)C1 (centres undefined) | 3% | ? | -24 | -5% | 12%
Cn1c(CCNS(=O)(=O)c2ccccc2)nnc1SCc1cccnc1 | 2% | 1% | 18 | 13% | 0%
Cc1cccc(C(=O)Nc2ccc(NC(=O)Cc3ccc(Cl)cc3)cc2)c1 | 6% | -3% | -4 | -5% | 0%
COc1ccc(-c2coc3cc(OC(C)=O)ccc3c2=S)cc1 | ? | ? | -1 | 26µM* | ?
Cc1ccc(NC(=O)C[n+]2ccn(C3=C([O-])c4ccccc4C3=O)c2)cc1 | -15% | -11% | -3 | 14% | -9%
COc1cccc2cc(C(=O)Nc3ccc(S(=O)(=O)NCC4CCCO4)cc3)c(=O)oc12 (centres undefined) | 4% | ? | -19 | -6% | 4%
O=C(Nc1ccc(Cl)c(Cl)c1)c1ccc2c(c1)OCO2 | -7% | ? | -7 | 14% | -11%
CN(C)c1cccc(NC(=O)c2cccc3ccccc23)c1 | -9% | ? | -3 | -3% | -15%
CN(CC(=O)N1CCCCCC1)S(=O)(=O)c1ccccc1 | 4% | 2% | -2 | 6% | 11%
O=C(Cc1ccc(S(=O)(=O)N2CCOCC2)s1)Nc1ccc(S(=O)(=O)N2CCCCC2)cc1 | -18% | ? | -15 | 18µM* | -19%
CCCc1c(-c2ccccc2Br)ncn1Cc1ccccc1OC | ? | 2.3µM* | 1 | 2.3µM* | ?
O=C(c1ccc2c(c1)N(Cc1cccc(Cl)c1)C(=O)c1ccccc1S2(=O)=O)N1CCCCC1 | / | ? | / | 16µM* | /
CCN(CC)CCCN(Cc1cc2cc3c(cc2[nH]c1=O)OCO3)C(=S)Nc1ccccc1 | ? | ? | -65* | ? | -25%
CN(C)/C(=N\S(=O)(=O)c1ccc(Cl)cc1)c1ccc(F)cc1 | 10% | 2% | 0 | 9% | 6%
COC(=O)c1ccc(NC(=O)CSC2=Nc3ccccc3C3CC=NN23)cc1 (centres undefined) | -3% | 23µM* | 1 | 23µM* | -7%
Cc1ccc(-n2c(=O)c3c4c(sc3n(Cc3cc(=O)n5ccccc5n3)c2=O)CCC4)cc1C | 15% | ? | 6 | ? | -1%
Cc1cccc(/C=N/NC(=O)c2ccc(NC(=O)c3ccc(Cl)cc3)cc2)n1 | 18µM* | ? | 48 | ? | 18µM*
Cc1cccc(-c2nc(CSCC(=O)N3CCN(c4ccccn4)CC3)c(C)o2)c1 | ? | ? | -59* | 21µM* | -15%
CCOc1ccc(/C=N/NC(=O)c2c(-c3ccccc3)noc2C)cc1 | 15% | -30% | 41 | 14% | 19%
SMILES | HT1080 IDH1KD tx | DT40 TDP1 no CPT | IL1B secr inh | DT40 TDP1 CPT | HT1080-NT tox
O=S(=O)(NC1=NCCCCC1)c1ccc2ccccc2c1 | -1% | -10% | 0 | 2% | 2%
O=C(NNC(=S)NC(=O)c1ccccc1[N+](=O)[O-])c1ccccc1O | -12% | 18µM* | 25 | ? | -17%
CCOC(=O)c1cccc(Nc2ncnc3ccc(C)cc23)c1 | ? | 21µM* | -15 | 15µM* | ?
Cc1ccc(S(=O)(=O)NC(=O)Nc2ccc(OC(F)F)cc2)cc1 | 14% | 4% | 1 | 13% | 1%
CC(C)(C)[C@H]1C=C(C(=O)NCc2ccccc2)O[C@@H](OCCCCO)C1 | 7% | -17% | -16 | -22% | 0%
COC(=O)c1c(NC(=O)C2COc3ccccc3O2)sc2c1CCN(Cc1ccccc1)C2 (centres undefined) | 0% | 21µM* | -3 | 16µM* | -1%
C=CCSC1=Nc2cc(OC)c(OC)cc2C2=NC(=O)CN12 | -1% | 10µM* | 3 | ? | 2%
CC1(C(=O)NS(=O)(=O)c2ccccc2)CCN1C(=O)CC1CC1 (centres undefined) | 13% | -2% | 0 | -3% | 20%

Bioassay records from PubChem.
